Results reported in ChEMBL document CHEMBL3988442, “University of Dundee, Small-Polar-MMV Screening Library” (2021).

Biological target: T1, Aspartate--tRNA(Asp/Asn) ligase (Mycobacterium tuberculosis (strain ATCC 25618 / H37Rv)) (UniProt P9WFW3); note: in the data most compounds retested in dose-response had high values
T1 sequence (whole entry): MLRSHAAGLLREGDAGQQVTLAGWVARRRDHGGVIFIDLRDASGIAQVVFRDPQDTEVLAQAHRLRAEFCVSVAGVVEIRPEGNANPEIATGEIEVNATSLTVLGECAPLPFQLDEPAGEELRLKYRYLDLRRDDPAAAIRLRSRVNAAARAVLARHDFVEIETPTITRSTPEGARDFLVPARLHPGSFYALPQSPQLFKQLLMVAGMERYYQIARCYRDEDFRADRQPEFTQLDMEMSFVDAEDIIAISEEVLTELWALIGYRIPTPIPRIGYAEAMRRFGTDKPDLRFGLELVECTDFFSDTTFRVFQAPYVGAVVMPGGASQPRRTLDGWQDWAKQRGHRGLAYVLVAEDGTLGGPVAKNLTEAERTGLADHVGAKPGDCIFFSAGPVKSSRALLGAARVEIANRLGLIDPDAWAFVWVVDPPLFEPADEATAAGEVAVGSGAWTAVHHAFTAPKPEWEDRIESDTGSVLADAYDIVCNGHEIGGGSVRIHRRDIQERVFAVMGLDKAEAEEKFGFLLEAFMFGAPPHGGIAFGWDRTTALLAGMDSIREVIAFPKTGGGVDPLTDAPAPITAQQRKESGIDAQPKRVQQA
Test: Assay for Asp RNA synthetase-1 from Mycobacterium tuberculosis
Format: functional
Parameters: scale not given: direction of the effect not stated beside the values
Details: 30 µM

| Compound | Percent Effect [%] |
| --- | --- |
| CC(C)CN1CCC(c2nc3c([nH]2)CC(C)(C)CNC3=O)C1 (stereo not given) | 1.44 |
| CCOc1ccc(N2CCCN=C2NC(=O)c2cccc(Cl)c2)cc1 | 9.12 |
| COCCN1CCN(C(=O)c2cc(C(C)C)on2)[C@H]2CS(=O)(=O)C[C@H]21 | -3.12 |
| O=C1c2cnc(N3CCOCC3)nc2CN1c1ccc2c(c1)OCO2 | 7.52 |
| CN(Cc1ccc(F)cc1)[C@@H]1CN(C(=O)c2cccs2)C[C@H]1O | 4.22 |
| Cc1ccc2nc(C3CCN(CCO)CC3)nn2c1 | 2.18 |
| CC(C)(C)c1cn2nc(N3CCC[C@@H]3CO)sc2n1 | -3.63 |
| CC(=O)N1CC(=O)N(c2cnn(C)c2)CC12CCN(Cc1ccoc1)C2 (stereo not given) | -2.35 |
| O=S(=O)(NC1=NCN(CCc2cccs2)CN1)c1ccc(F)cc1 | -0.523 |
| O=C(C1COCCO1)N1CCN(Cc2ccc3c(c2)CCO3)CC1 (stereo not given) | 1.71 |
| CCc1noc(C)c1C(=O)N1CCCC1Cn1cc(C)cn1 (stereo not given) | 4.02 |
| c1cc(CN2CCN(Cc3cscn3)CC2)cs1 | 1.38 |
| Cn1cc(-c2cnc(N3CCOCC3)nc2)cc1C(=O)N1CCOCC1 | -3.52 |
| CCc1n[nH]c(C2CN(CCc3cccs3)CCO2)n1 (stereo not given) | -6.83 |
| CN(C)CCNC(=O)CNC(=O)N1CCc2c([nH]c3ccc(Cl)cc23)C1 | 6.71 |
| CC(C)c1n[nH]c(C(=O)Nc2cc[nH]n2)c1Br | -4.43 |
| CS(=O)(=O)c1ccc(C(O)CN2CCC(c3ccn[nH]3)CC2)cc1 (stereo not given) | -7.22 |
| CC(Cn1cccn1)NC(=O)NCc1ccc(S(N)(=O)=O)cc1 (stereo not given) | 6.49 |
| O=C1NCC2(CCCN(Cc3ccccc3F)C2)Oc2ccccc21 (stereo not given) | -5.17 |
| C[C@@H]1C(=O)NC[C@H]2CN(CCc3ccccc3)C[C@H]21 | 4.21 |

| Compound | Percent Effect [%] |
| --- | --- |
| O=C(CN1CCCS1(=O)=O)NCCOc1ccc2c(c1)CCC2 | -5.23 |
| CC(NC(=O)N(C)Cc1ccsc1)c1ccc2c(c1)OCO2 (stereo not given) | 1.79 |
| Cc1nn(C)c(Cl)c1C1CCCN1C(=O)c1ccc2nncn2c1 (stereo not given) | -1.25 |
| O=C(Cn1cc(-c2ccccc2)ncc1=O)Nc1ccncc1 | 1.91 |
| CC(C)N1CCO[C@H]2CN(C(=O)c3ccoc3)C[C@H]21 | 8.86 |
| Cn1ccnc1CN1CCCCC1Cn1cccn1 (stereo not given) | 2.66 |
| Cc1cc(C)n(C2CCCN(C(=O)COCC(F)(F)F)C2)n1 (stereo not given) | -4.61 |
| Cc1ccc(N2CC[C@H](OCC3CC3)[C@@H]2Cc2cnn(C)c2)nn1 | 2.69 |
| CN(C(=O)Cc1c[nH]c2ccccc12)C1CCN(c2ccccn2)CC1 | -1.54 |
| Cc1cc(C2CCCN2Cc2ccn(C)c(=O)c2)no1 (stereo not given) | -1.63 |
| CC(C(=O)Nc1cccc(N2CCCCC2)c1)n1cncn1 (stereo not given) | 2.19 |
| CCc1nc(C(=O)NCc2ccc(N3CCNC(=O)C3)c(F)c2)c[nH]1 | 2.49 |
| Cc1nn(C)c(C)c1C1CCCN1CC(=O)Nc1ccncc1 (stereo not given) | 1.52 |
| Cc1nc(C)n(CC2CCCN(CCCOc3ccccc3)C2)n1 (stereo not given) | 0.568 |
| COCC1CC2(CCN(C(=O)c3cccc(C)c3)CC2)CO1 (stereo not given) | -0.131 |
| O=C(COc1cccc(Br)c1)N1CCOCC1c1ncon1 (stereo not given) | -0.929 |
| CC(=O)N1CCCN(C(=O)NCCc2cc(Cl)cc(Cl)c2)CC1 | -1.44 |
| Cc1cnn(C(C)C2CC2)c1NC(=O)c1cnccn1 (stereo not given) | -3.45 |
| Cc1noc(C(C)C)c1C(=O)NS(=O)(=O)c1ccc2c(c1)OCCCO2 | 2.22 |
| CCc1c(C(=O)NCC2CCS(=O)(=O)C2)cnn1-c1ccc(C)cc1 (stereo not given) | -1.8 |

Biological target: Shiga toxin 2 (Escherichia coli O157:H7) (UniProt P09385+P09386)
Test: E. coli 0.157:H7 Shiga Toxin SOP - stx2 screening assay
Format: functional
Parameters: scale not given: direction of the effect not stated beside the values
Details: 30 µM

| Compound | Percent Effect [%] |
| --- | --- |
| CC(C)CN1CCC(c2nc3c([nH]2)CC(C)(C)CNC3=O)C1 (stereo not given) | -12.2 |
| CCOc1ccc(N2CCCN=C2NC(=O)c2cccc(Cl)c2)cc1 | -69.6 |
| COCCN1CCN(C(=O)c2cc(C(C)C)on2)[C@H]2CS(=O)(=O)C[C@H]21 | -5.69 |
| O=C1c2cnc(N3CCOCC3)nc2CN1c1ccc2c(c1)OCO2 | -25.1 |
| CN(Cc1ccc(F)cc1)[C@@H]1CN(C(=O)c2cccs2)C[C@H]1O | -17.2 |
| Cc1ccc2nc(C3CCN(CCO)CC3)nn2c1 | -3.64 |
| CC(C)(C)c1cn2nc(N3CCC[C@@H]3CO)sc2n1 | -8.45 |
| CC(=O)N1CC(=O)N(c2cnn(C)c2)CC12CCN(Cc1ccoc1)C2 (stereo not given) | 0.489 |
| O=S(=O)(NC1=NCN(CCc2cccs2)CN1)c1ccc(F)cc1 | -18.8 |
| O=C(C1COCCO1)N1CCN(Cc2ccc3c(c2)CCO3)CC1 (stereo not given) | 8.81 |
| CCc1noc(C)c1C(=O)N1CCCC1Cn1cc(C)cn1 (stereo not given) | 31.4 |
| c1cc(CN2CCN(Cc3cscn3)CC2)cs1 | 26.6 |
| Cn1cc(-c2cnc(N3CCOCC3)nc2)cc1C(=O)N1CCOCC1 | -3.46 |
| CCc1n[nH]c(C2CN(CCc3cccs3)CCO2)n1 (stereo not given) | -38.7 |
| CN(C)CCNC(=O)CNC(=O)N1CCc2c([nH]c3ccc(Cl)cc23)C1 | -77.4 |
| CC(C)c1n[nH]c(C(=O)Nc2cc[nH]n2)c1Br | 13.3 |
| CS(=O)(=O)c1ccc(C(O)CN2CCC(c3ccn[nH]3)CC2)cc1 (stereo not given) | -3.06 |
| CC(Cn1cccn1)NC(=O)NCc1ccc(S(N)(=O)=O)cc1 (stereo not given) | 14.9 |
| O=C1NCC2(CCCN(Cc3ccccc3F)C2)Oc2ccccc21 (stereo not given) | -17.2 |
| C[C@@H]1C(=O)NC[C@H]2CN(CCc3ccccc3)C[C@H]21 | -4.99 |

| Compound | Percent Effect [%] |
| --- | --- |
| O=C(CN1CCCS1(=O)=O)NCCOc1ccc2c(c1)CCC2 | 9.97 |
| CC(NC(=O)N(C)Cc1ccsc1)c1ccc2c(c1)OCO2 (stereo not given) | 28.8 |
| Cc1nn(C)c(Cl)c1C1CCCN1C(=O)c1ccc2nncn2c1 (stereo not given) | 2.44 |
| O=C(Cn1cc(-c2ccccc2)ncc1=O)Nc1ccncc1 | -0.041 |
| CC(C)N1CCO[C@H]2CN(C(=O)c3ccoc3)C[C@H]21 | -1.73 |
| Cn1ccnc1CN1CCCCC1Cn1cccn1 (stereo not given) | 11.2 |
| Cc1cc(C)n(C2CCCN(C(=O)COCC(F)(F)F)C2)n1 (stereo not given) | -2.74 |
| Cc1ccc(N2CC[C@H](OCC3CC3)[C@@H]2Cc2cnn(C)c2)nn1 | -6.34 |
| CN(C(=O)Cc1c[nH]c2ccccc12)C1CCN(c2ccccn2)CC1 | 5.44 |
| Cc1cc(C2CCCN2Cc2ccn(C)c(=O)c2)no1 (stereo not given) | 8.31 |
| CC(C(=O)Nc1cccc(N2CCCCC2)c1)n1cncn1 (stereo not given) | 2.83 |
| CCc1nc(C(=O)NCc2ccc(N3CCNC(=O)C3)c(F)c2)c[nH]1 | -51.1 |
| Cc1nn(C)c(C)c1C1CCCN1CC(=O)Nc1ccncc1 (stereo not given) | 11.1 |
| Cc1nc(C)n(CC2CCCN(CCCOc3ccccc3)C2)n1 (stereo not given) | 8.48 |
| COCC1CC2(CCN(C(=O)c3cccc(C)c3)CC2)CO1 (stereo not given) | -2.68 |
| O=C(COc1cccc(Br)c1)N1CCOCC1c1ncon1 (stereo not given) | 9.16 |
| CC(=O)N1CCCN(C(=O)NCCc2cc(Cl)cc(Cl)c2)CC1 | -10 |
| Cc1cnn(C(C)C2CC2)c1NC(=O)c1cnccn1 (stereo not given) | -3.84 |
| Cc1noc(C(C)C)c1C(=O)NS(=O)(=O)c1ccc2c(c1)OCCCO2 | -0.248 |
| CCc1c(C(=O)NCC2CCS(=O)(=O)C2)cnn1-c1ccc(C)cc1 (stereo not given) | -0.796 |
